From PubChem BioAssay (NCI)
Compounds without any hit were thinned out: in the full panel of roughly 83,000, 20% have a hit.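 Single-concentration screen, 48 h exposure, 96-well plates. Endpoint: percent growth. Below 10 = active.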 A number with no mark means an inactive call. Activity calls are given as the source filed them.

Legend:
Experiment in all cases: NCI-60 one-dose screen, 48 h (100 = growth as untreated, 0 = no growth, -100 = all killed)
Conditions in all cases: 10 µM unless noted
[1] = tested on: T-47D breast
[2] = tested on: BT-549 breast
[3] = tested on: MDA-MB-435 melanoma
[4] = tested on: SW-620 colon
[5] = tested on: MCF7 breast
[6] = tested on: HCT-116 colon
[7] = tested on: HCC-2998 colon
[8] = tested on: KM12 colon

SMILES	growth [1]	growth [2]	growth [3]	growth [4]	growth [5]	growth [6]	growth [7]	growth [8]
Cc1cc(C(=C2C=CC(=Nc3ccccc3)C=C2)c2ccc(Nc3ccccc3)cc2)ccc1N	-50.1% (active)	-88.9% (active)	-68% (active)	-70.4% (active)	-44.3% (active)	0.559% (active)	-90.7% (active)	-89.2% (active)
CC(=O)OC1CC2CCC1(C)C2(C)C (centres undefined)	99.2%	112%	96.4%	98.1%	103%	107%	108%	104%
CC(C)Nc1ccc(Nc2ccc(NC(C)C)cc2)cc1	31.9%	53.2%	51.4%	47.9%	28.9%	25.7%	61.2%	29.3%
CN(C)c1ccc(/C=C/c2cc[n+](C)c(/C=C/c3ccc(N(C)C)cc3)c2)cc1	-2.17% (active)	18.9%	-48.7% (active)	9.01% (active)	-6.46% (active)	9.38% (active)	12.4%	-55.6% (active)
CCCCCCCCCCCCCCCC[N+]1(C)CCCC1c1cccnc1 (centres undefined)	45.2%	-6.27% (active)	63.9%	53.2%	41%	35%	19.8%	41.7%
O=C1c2ccccc2C(=O)c2c(O)c(Cl)cc(O)c21	28.1%	98.7%	102%	72.6%	49.9%	6.19% (active)	102%	83.7%
Cc1cc(=O)oc2cc(O)cc(O)c12	90.5%	101%	94.7%	92%	98%	90.5%	111%	111%
COC(=O)c1cc([N+](=O)[O-])cc([N+](=O)[O-])c1Cl	-28.3% (active)	117%	81.7%	31.7%	45.1%	-42.8% (active)	106%	105%
CCOC(=O)C1=NN(c2ccccc2)C(=O)/C1=C\N1C(=O)/C(=C/c2cccc(O)c2)SC1=S	93%	97%	109%	97.6%	91.8%	88.8%	99.8%	100%
CC1=CC(=NC(=O)CBr)C=C/C1=N\S(=O)(=O)c1ccccc1	12.3%	65.6%	43.4%	17%	16.3%	22.8%	110%	106%
Cc1ccc(/C=C2\CNC/C(=C\c3ccc(C)cc3)C2=O)cc1	14%	-72.2% (active)	-47.5% (active)	-44.1% (active)	1.76% (active)	-60% (active)	-81.3% (active)	-78.6% (active)
CC(/C=N/NC(N)=S)Cc1ccc(C(C)C)cc1 (centres undefined)	16.6%	64.1%	49.2%	63.5%	49.9%	51.4%	51.9%	89.5%
COc1ccc(C(OCC2OC(n3ccc(NC(=O)c4ccccc4)nc3=O)C(O)C2O)(c2ccccc2)c2ccccc2)cc1 (centres undefined)	40.2%	44.3%	31.1%	56%	13.3%	3.43% (active)	75.8%	19.2%
Cc1cc(C)c(C#N)c(Sc2nc(C)c([N+](=O)[O-])c(C)c2C#N)n1	68.7%	43.1%	42.9%	19.2%	26.4%	9.65% (active)	100%	60.8%
N=C(N)Sc1cccc[n+]1[O-]	63.1%	80.3%	62.9%	46.9%	14.6%	9.31% (active)	74.7%	55.1%
Cc1oc2c(C)c3oc(=O)cc(C)c3cc2c1CCl	53.9%	68.8%	63.4%	76.7%	49%	71.1%	98.8%	90.1%
O=C1C=CC(=O)N1C1CCCCCCCCCCC1	56.9%	87.5%	82.6%	-27.4% (active)	69.8%	0.595% (active)	106%	104%

SMILES	growth [1]	growth [2]	growth [3]	growth [4]	growth [5]	growth [6]	growth [7]	growth [8]
O=[N+]([O-])c1ccc(C2N(Cc3ccc(Cl)cc3)CCN2Cc2ccc(Cl)cc2)cc1	90%	98.2%	91.5%	98.1%	87.3%	72.8%	95.4%	101%
O=C(c1ccc(O)c(Br)c1)c1ccc(O)c(Br)c1	106%	100%	118%	109%	117%	101%	105%	99.2%
O=C1C=CC(=O)N1c1ccc(O)cc1	83.3%	103%	107%	95.6%	102%	106%	105%	109%
NC(=S)Nc1ccc2c(c1)Cc1ccccc1-2	81.9%	79.4%	110%	94.7%	70.1%	94.8%	97.6%	95.1%
CCCCCC/C=C1\CCC(CN2CCCC2)C1=O (centres undefined)	77.7%	104%	109%	97.9%	7.97% (active)	84.5%	107%	75.4%
CCN(CC)CCNC(Cc1ccccc1)c1ccc(OCc2ccccc2)cc1 (centres undefined)	68.5%	76.8%	26.7%	77.2%	78.2%	49.9%	45.4%	80.7%
CC1(C)CCCC2=C1C(=O)N(SC(Cl)(Cl)Cl)C2=O	66.9%	95.8%	92.1%	88%	67.3%	75.5%	96.5%	101%
OC(c1cc(C23CC4CC(CC(C4)C2)C3)nc2c(Cl)cc(Cl)cc12)C1CCCCN1 (centres undefined)	-74.3% (active)	37.7%	-66.1% (active)	-68.1% (active)	-80.7% (active)	-84% (active)	-71.7% (active)	-91.4% (active)
CCOc1ccc(Nc2nc3c(s2)C(=O)c2ccccc2C3=O)cc1	59%	87.4%	-80.2% (active)	70%	42.9%	52.7%	118%	81.4%
CCCCCCCCCCCC[n+]1ccc(CCCCCCCCC)cc1	-62.3% (active)	-27.3% (active)	-85.5% (active)	-67% (active)	-5.44% (active)	-91% (active)	-79.5% (active)	-74.4% (active)
O=C1CSC(=S)N1Cc1cccnc1	18.5%	51.7%	37%	17%	10.5%	42.3%	126%	7.96% (active)
CCN1CCCC(Nc2cc(C)nc(/N=C(/N)Nc3ccc(Cl)c(Cl)c3)n2)C1 (centres undefined)	-49.2% (active)	-59.5% (active)	-51.7% (active)	-59.3% (active)	-73.5% (active)	-54.9% (active)	-71.5% (active)	-14.8% (active)
Nc1nc(N)c2cc(Sc3cccc(C(F)(F)F)c3)ccc2n1	45%	50.3%	28.8%	22.5%	23.9%	15%	-57.2% (active)	24.8%
COc1ccc2c(c1)c(CC(=O)O)c(C)n2C(=O)c1ccc(Cl)cc1	107%	66.9%	96.8%	98.8%	83.7%	95.2%	108%	99.2%
CCN(CC)c1ccc(/C=C\C(=O)c2ccc(NC(C)=O)cc2)cc1	76.3%	94.8%	10.9%	42.5%	71.3%	58.6%	77.9%	48.1%
N#CC(=C1SCS1)[N+](=O)[O-]	29.1%	-6.56% (active)	16.4%	19.3%	16.7%	35.8%	27%	14.2%
